In the supplement of paper PMC6555819:

How the values were obtained:
Assay in all cases: PBM binding z-score (relative to random genomic background probes); higher = stronger binding; sequences stand for … in GC…GCGATTGACAGCGTAGAATGAAGG
[1] = tested on: PPARg:RXRa DBDmut IVT, anti-RXR (DBD mutation: RXRa K156A/R161A, NR concentration 270 nM, RXRa partner concentration 90 nM)
Summary of the method: (§1)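 On custom Agilent 4×180K arrays, double-stranded probes with 34-nt variable regions carried direct-repeat seeds, single-nucleotide variants, half-site ablations or random human genomic background. Ligand-free nuclear receptor dimers were applied for 1 h, and binding was read with antibodies against each partner (one per run). Binding z-scores come from regression-normalized fluorescence, with the random background probes as reference.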

[2] = tested on: PPARg:RXRa IVT, anti-PPARg (NR concentration 270 nM, RXRa partner concentration 90 nM)
Summary of the method: as §1

[3] = tested on: PPARg DBDmut:RXRa IVT, anti-PPARg (DBD mutation: PPARg1 K132A/R137A, NR concentration 270 nM, RXRa partner concentration 90 nM)
Summary of the method: as §1

[4] = tested on: PPARg DBDmut IVT, anti-PPARg (DBD mutation: PPARg1 K132A/R137A, NR concentration 270 nM)
Summary of the method: as §1

[5] = tested on: PPARg homodimer (NR concentration 180 nM)
Summary of the method: as §1

[6] = tested on: PXR:RXRa (NR concentration 270 nM, RXRa partner concentration 90 nM)
Summary of the method: as §1

[7] = tested on: PXR homodimer (NR concentration 270 nM)
Summary of the method: as §1

[8] = tested on: RARa:RXR (NR concentration 270 nM, RXRa partner concentration 90 nM)
Summary of the method: as §1

[9] = tested on: RARa homodimer (NR concentration 270 nM)
Summary of the method: as §1

[10] = tested on: RARb:RXRa (NR concentration 270 nM, RXRa partner concentration 90 nM)
Summary of the method: as §1

[11] = tested on: RARb homodimer (NR concentration 270 nM)
Summary of the method: as §1

[12] = tested on: RARg:RXRa (NR concentration 270 nM, RXRa partner concentration 90 nM)
Summary of the method: as §1

[13] = tested on: RARg homodimer (NR concentration 270 nM)
Summary of the method: as §1

[14] = tested on: RXRa DBDmut IVT, anti-RXR (DBD mutation: RXRa K156A/R161A, NR concentration 90 nM)
Summary of the method: as §1

[15] = tested on: RXRa homodimer (NR concentration 180 nM)
Summary of the method: as §1

[16] = tested on: THRa:RXRa (NR concentration 90 nM, RXRa partner concentration 90 nM)
Summary of the method: as §1

[17] = tested on: THRa homodimer (NR concentration 90 nM)
Summary of the method: as §1

[18] = tested on: VDR:RXRa (NR concentration 270 nM, RXRa partner concentration 90 nM)
Summary of the method: as §1

[19] = tested on: VDR homodimer (NR concentration 270 nM)
Summary of the method: as §1

| Sequence | PBM binding z-score [1] | PBM binding z-score [2] | PBM binding z-score [3] | PBM binding z-score [4] | PBM binding z-score [5] | PBM binding z-score [6] | PBM binding z-score [7] | PBM binding z-score [8] | PBM binding z-score [9] | PBM binding z-score [10] | PBM binding z-score [11] | PBM binding z-score [12] | PBM binding z-score [13] | PBM binding z-score [14] | PBM binding z-score [15] | PBM binding z-score [16] | PBM binding z-score [17] | PBM binding z-score [18] | PBM binding z-score [19] |
| --- | --- | --- | --- | --- | --- | --- | --- | --- | --- | --- | --- | --- | --- | --- | --- | --- | --- | --- | --- |
| CCAGACAGGTGAAAGGTAACACAGTCTGGTACGC | 2.09 | 3.4 | -0.472 | -0.499 | 0.837 | 1.29 | -0.0519 | 1.69 | 0.436 | 1.36 | 1.1 | 1.72 | 1.07 | -0.201 | 2.27 | 1.02 | -0.219 | 0.959 | -0.147 |
| TAGCCTAGGTCATGGGCCAATATACCACGCGAAC | 1.34 | 3.16 | 0.749 | -0.176 | 1.44 | 1.86 | -0.28 | 2.92 | 0.353 | 3.77 | 2.95 | 4.22 | 4.2 | 0.955 | 3.55 | 3.1 | 1.43 | 2.06 | 0.541 |
| GCTTACGGGTCAAATGTTATAGCATGAATAGAAT | 4.4 | 4.44 | 1.56 | 1.2 | 2.47 | 3.34 | -0.148 | 4.24 | 0.995 | 3.88 | 2.6 | 4.88 | 4.02 | 2.4 | 5.86 | 2.54 | -0.146 | 3.64 | 1.1 |
| TCTCGGAGGACACGAAGGTTAGAGCTTTCCAGAG | 0.921 | 0.171 | -0.626 | -1.17 | -0.693 | 0.0364 | -0.704 | 0.0543 | -1.13 | 1.88 | 1.26 | 0.969 | 1.89 | 0.169 | 0.126 | 1.59 | 0.277 | 0.237 | -0.226 |
| TCATATAGGTAACCAGGTGAAAGTCCGTAAGTTA | 5.2 | 5.99 | 0.0685 | 0.802 | 1.14 | 0.852 | 0.506 | 1.06 | 0.583 | 1 | 0.957 | 0.558 | 0.452 | 1.38 | 1.25 | 1.73 | 1.05 | 1.06 | 0.27 |
| CGTCCAAGGTCTATGCTAGGTCAGTGAAAGCATT | 0.0727 | 0.505 | -1.49 | -0.699 | 0.128 | 0.421 | -0.113 | 1.03 | 0.289 | 1.62 | 2.43 | 1.52 | 1.37 | 0.335 | 0.248 | 2.21 | 0.687 | 0.278 | 0.404 |
| ATATGTAGGTTAAGGGTCATTCCGGTTGGTTCGC | 7.18 | 7.95 | 2.74 | 3.31 | 3.95 | 5.32 | 1.33 | 5.86 | 1.66 | 3.58 | 3.85 | 4.63 | 3.26 | 2.44 | 5.95 | 3.49 | 1.62 | 5.11 | 4.26 |
| CTCGAAAGGTCGTACTCAGGTGAGTATACCAAAC | 1.03 | 1.95 | 0.751 | 1.1 | 2.32 | 3.69 | 0.0401 | 4.62 | 0.162 | 3.75 | 2.52 | 4.96 | 3.87 | 2.42 | 4.91 | 3.89 | 0.987 | 3.52 | 1.47 |
| CCGAGTAGGTTATGGGGGATTCAGGCAACGGTGA | 4.03 | 3.95 | 3.42 | 4.43 | 2.01 | 1.17 | 1.05 | 1.26 | 1.69 | 1.33 | 1.28 | 1.3 | 1.08 | 0.281 | 0.959 | 1.58 | 1.7 | 1.45 | 1.12 |
| ATACCAAGGTGATCGTGATGTCGTTGATACTAAC | 0.486 | 0.996 | 0.919 | 1.1 | 0.247 | -0.038 | 0.104 | 0.057 | 0.517 | 0.325 | 0.279 | 0.25 | 0.334 | 0.0865 | 0.28 | 0.81 | 0.541 | – | 0.117 |
| CTACCAAGGTTAACAAGGTCGTTGATTACTATTC | 1.98 | 1.78 | 0.186 | 0.431 | 1.25 | 4.32 | 8.81 | 3.19 | 0.369 | 2.81 | 2.69 | 2.82 | 2.39 | 2.35 | 2.98 | 3.39 | 1.93 | – | 3.98 |
| TGAATGAGGTTATAAGATCAGGGAGCGTTGCAAA | 0.796 | 1.56 | 0.774 | -0.572 | 0.0916 | 0.406 | -0.17 | 0.968 | -0.286 | 1.03 | -0.251 | 1.37 | 0.756 | 0.685 | 1.8 | 1.61 | -0.245 | – | 0.229 |
| CCTTACGGGTCAGTCCAGGTTATAGCATCGGAGT | 1.7 | 2.05 | -0.331 | -0.72 | 1.36 | 4.25 | 0.276 | 2.69 | 0.405 | 3.31 | 2.69 | 3.23 | 3.53 | 0.751 | 2.55 | 4.66 | 0.627 | – | 1.12 |
| ATCTCTAAGTAAAAGTTCAGTGAATCCCGAGGAT | -0.124 | 0.598 | 0.919 | 0.992 | 1.15 | 1.72 | 1.61 | 1.19 | 1.33 | 2.33 | 2.23 | 1.54 | 1.99 | 1.09 | 0.961 | 0.533 | -0.127 | – | 1.62 |
| TCATATAGATAATACAGGTGAAAGTCGGCATCTA | 2.86 | 1.53 | 1.59 | 1.15 | 0.855 | 0.717 | 0.495 | 1.04 | 2.03 | 0.481 | 0.362 | 0.456 | 0.632 | 2.07 | 1.02 | 0.394 | 0.216 | – | 0.608 |
